Each structure is given as a SMILES string. Hit rate of the full screen: of about 2,500 compounds, about 980 (39%) were called active.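 The calls were made as follows: active = mean inhibition at 5 µM reaching about 45% (limit read from the data); inactive = the rest.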 A selection follows.

The values below come from PubChem BioAssay AID602428 (Sanford-Burnham Center for Chemical Genomics, 2012).

A short description of this assay: Gli-SUFU pathway antagonists, confirmation, single concentration, luciferase luminescence, Sufu-KO-LIGHT cells (AID 602428).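 Also: plate controls were DMSO-treated cells for no effect and wells lacking cells for full effect.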 Conditions: Gli luciferase reporter, at 5 µM, stronger effect = higher value. In general terms: Reporter assays use an easily measured gene product as a stand-in for the process of interest.
For the compound `COc1ccccc1C1C2=C(COC2=O)Nc2cc3c(cc21)OCO3` (configuration not stated), the inhibition was 48.7% (active).

As to `O=C(c1cc(Cl)cc(Cl)c1)N1CCC(=O)N(C(COCc2ccccc2)Cc2ccccc2)CC1` (configuration not stated), the inhibition is 7.41% (inactive).

With `CN(C)CCSc1nc(N)c2c3c(sc2n1)COC(C)(C)C3`, the inhibition is 16.1% (inactive).

For the compound `CC(=O)OCCC(C)C`, the inhibition was 21.6% (inactive).

On to `O=C(Nc1ccnn1C1CCN(C/C=C/c2ccc(F)cc2)CC1)C1CCCC1`, for which the inhibition is 21.9% (inactive).

Turning to `CCOc1ccc(-n2c(O)c(/C=N/Nc3nc(C)cc(C)n3)c3ccccc3c2=O)cc1`, the inhibition is 78.3% (active).

In the case of `CC(C)(C)c1ccc(Oc2ccc(N)cc2)cc1`, the inhibition is 80.1% (active).

As for `CC(C)c1ccc(OCC(O)CN2CCN(c3ccccn3)CC2)cc1` (configuration not stated), the inhibition was 10.6% (inactive).

For `Cc1cccc2nc(CSc3nc4[nH]ncc4c(=O)n3-c3cccc(Cl)c3)cc(=O)n12`, the inhibition was 64.1% (active).

For the compound `O=C(O)CCCn1cc(NC(=O)COc2cccc(Cl)c2)cn1`, the inhibition was 12.9% (inactive).

As to `NC(N)=Nc1nc(-c2ccccc2)c2cc(Cl)ccc2n1`, the inhibition is 31.6% (inactive).

`C/C(=N\Nc1ccc(Cl)nn1)c1ccccc1O`: the inhibition is 47.1% (active).

Turning to `CC(=O)Nc1cccc(OCC(=O)/C=C2\N(C)c3ccccc3C2(C)C)c1`, the inhibition was 54.9% (active).

With `COc1ccc(/C=N/N=C2/C(=O)Nc3ccccc32)cc1O`, the inhibition is 21.9% (inactive).

For `CC(C)C(=O)Nc1nnc(SCC(=O)N2C(C)CCCC2C)s1` (configuration not stated), the inhibition is 17.7% (inactive).

Regarding `Cc1ccc(S(=O)(=O)N2C[C@@H]3CCCC[C@@H]3[C@@H](C)[C@H]2c2cn(Cc3ccccc3)c3ccc(F)cc23)cc1`, the inhibition is 83.6% (active).

As to `COc1cc(C(=O)OC(C)C(=O)NCC2CCCCC2)cc(NC(=O)c2ccco2)c1OC` (configuration not stated), the inhibition is 13.1% (inactive).

For the compound `CCC(Cc1ccccc1)NC(=O)C1CCCCC1` (configuration not stated), the inhibition was 6.07% (inactive).

Take `O=C1/C(=C\c2cccnc2)CN(Cc2ccccc2)C/C1=C\c1cccnc1`: the inhibition is 19.9% (inactive).

With `Brc1c(CSc2nncc3ccccc23)nc2ccccn12`, the inhibition is 12.7% (inactive).

In the case of `COc1cccc2cc(C(N)=O)/c(=N\NC(=O)c3ccccc3)oc12`, the inhibition was 23.9% (inactive).

Regarding `CCNC(=S)N(CCN(CC)CC)Cc1cc2cc3c(cc2[nH]c1=O)OCO3`, the inhibition was 20.6% (inactive).

As for `CN(C)C(CNC(=O)Cc1ccc([N+](=O)[O-])cc1)c1ccccc1` (configuration not stated), the inhibition was 16.5% (inactive).

Turning to `CCCOc1ccccc1C1CC(=O)Nc2cc3c(cc21)OCO3` (configuration not stated), the inhibition is 52.9% (active).

For `CN(NC(=O)c1ccccc1F)c1nc(C(F)(F)F)nc2ccccc12`, the inhibition was 36.6% (inactive).

`CC(C)Oc1ccc(CN2CCC(n3nccc3NC(=O)c3cccnc3)CC2)cc1`: the inhibition was 23.4% (inactive).

With `Cc1ccc(S(=O)(=O)N(Cc2cc3ccccc3[nH]c2=O)CC2CCCO2)cc1` (configuration not stated), the inhibition was 21.7% (inactive).

With `Cc1onc(-c2ccccc2)c1C(=O)Nc1ccccc1C#N`, the inhibition is 14.9% (inactive).

On to `Cc1ccc(-c2nc(CSCC(=O)NC3CCN(Cc4ccccc4)CC3)c(C)o2)cc1`, for which the inhibition is 23.9% (inactive).

As to `COc1ccccc1N1CCN(Cc2cc(OC)c3c(c2)OCO3)CC1`, the inhibition was 14.2% (inactive).

As for `CCn1c(SCc2ccccc2)nc2cc(OC)c(OC)cc2c1=O`, the inhibition was 25.4% (inactive).

`CN1C(CC(=O)Nc2ccc(Br)cc2)c2ccccc2CC1(C)C` (configuration not stated): the inhibition is 11.3% (inactive).

Turning to `Cc1ccc(O)c(NC(=O)COc2cc(C)ccc2C)c1`, the inhibition was 76.8% (active).

Regarding `O=C(Cn1cc(C(=O)C2CC2)c2ccccc21)Nc1ccccc1Cl`, the inhibition is 60.3% (active).

For `CC(C)Oc1ccc(/C=N/NC(=O)c2nnn(-c3nonc3N)c2CN(C)C2CCCCC2)cc1`, the inhibition was 24.6% (inactive).

On to `CCN1/C(=C/C(=S)Nc2ccccc2)Sc2ccccc21`, for which the inhibition was 9.5% (inactive).

Consider `COc1ccc(Cc2nnc(N/N=C/c3ccccc3O)[nH]c2=O)cc1OC`, for which the inhibition is 73.7% (active).

For `CCCC1=Nc2cc(C(=O)NCc3ccco3)ccc2Sc2ccccc21`, the inhibition was 31.8% (inactive).

As to `Nc1ccc(C(=O)N2CCN(S(=O)(=O)c3ccc(Cl)cc3)CC2)cc1[N+](=O)[O-]`, the inhibition was 17.8% (inactive).

With `CCOc1ccc(-n2c(O)c(/C=N/c3ccnn3Cc3ccncc3)c3ccccc3c2=O)cc1`, the inhibition was 28% (inactive).

Regarding `CC(=O)/C(=N\Nc1ccc(Cl)cc1Cl)Sc1cccc2cccnc12`, the inhibition is 57.7% (active).

For `COc1ccc(NS(=O)(=O)c2ccc(N3CCN(CCO)CC3)c([N+](=O)[O-])c2)cc1`, the inhibition was 45.5% (active).

By inhibition is commonly meant the change of the read-out against control, counted positive when it falls.
